In PubChem BioAssay (NCATS):
Inconclusive results are not listed. Activity calls are given as the source filed them. The call rests on the fitted dose curve; in most records, active means well fitted activation curve with a large enough effect; inconclusive means small, poorly fitted or top-dose-only effect, or effect the other way; inactive means flat fitted curve, though single readings scatter.

experiment: qHTS Assay for Identification of Small Molecule Agonists for Thrombopoietin (TPO) Signaling Pathway (AID 917); conditions: TPO signaling pathway reporter cells, agonist qHTS; series mostly up to 38.5 µM
Procedure: NIH Molecular Libraries Screening Centers Network [MLSCN]
NIH Chemical Genomics Center [NCGC]
The thrombopoietin (TPO) signaling pathway was assayed in murine Ba/F3 cells stably transfected with the human TPO receptor and a luciferase reporter gene controlled by the Glycoprotein IIb promoter (provided by Axxam). BaF3 cells are an IL-3-dependent pro B cell line that upon TPO stimulation, undergo cell division and induce the megakaryocyte marker, Glycoprotein IIb. The assay was screened at the EC50 of TPO (26 pM) to identify activators of the pathway.
NCGC Assay Protocol Summary:
Cells were maintained at 37 C and 5% CO2in RPMI with 10% fetal bovine serum, 0.5 ng/mL murine IL-3, 100U/ml penicillin and 100 ug/ml streptomycin. Prior to plating, cells were incubated overnight in medium without IL-3. Cells were plated at 250 cells/5uL/well into white solid 1536-well plates, 23 nL of compounds were delivered by a pin tool, and 1 uL of TPO (26 pM final concentration in IL-3 deficient medium) was added. Following 24 hrs of incubation at 37 C and 5% CO2, 4 uL of Steadylite detector mix (PerkinElmer) was added, the plates incubated at room temperature for 10 min and luminescence was measured for 10 s and 2X binning by a ViewLux detector (Perkin Elmer).

SMILES	outcome
COc1ccc2[nH]cc(CCN(C)C)c2c1	inactive
C/C(O)=C(/C#N)C(=O)Nc1cc(Br)ccc1Br	inactive
N[C@H](CCCCCP(=O)(O)O)C(=O)O	inactive
CC(C)(C)c1o[nH]c(=O)c1C[C@H](N)C(=O)O	inactive
COc1ccc(CCN)cc1O	inactive
O=C1CC[C@@]2(O)[C@H]3Cc4ccc(O)c5c4[C@@]2(CCN3CC2CC2)[C@@H]1O5	inactive
N#CC(C#N)=Cc1ccc([N+](=O)[O-])c(O)c1	inactive
C[C@@H](Cc1ccc(OCC(=O)O)cc1)NC[C@H](O)c1cccc(Cl)c1	inactive
COC(=O)N1CCN(C(=O)Cc2ccc(Cl)c(Cl)c2)[C@H](CN2CCCC2)C1	inactive
COc1cc(CCN)ccc1O	inactive
CN1C(=O)CCS(=O)(=O)[C@H]1c1ccc(Cl)cc1	inactive
Oc1ccc2c3c1O[C@H]1c4oc5ccccc5c4C[C@]4(O)[C@H](C2)N(CC2CC2)CC[C@@]314	inactive
C[C@H](N)Cc1c[nH]c2ccc(O)cc12	inactive
N[C@H](C(=O)O)c1cc(=O)[nH]o1	inactive
N[C@@H](Cn1cc(I)c(=O)[nH]c1=O)C(=O)O	inactive
COC(=O)c1cc2c(cn1)[nH]c1ccccc12	inactive
N[C@@]1(C(=O)O)CC[C@H](C(=O)O)C1	inactive
C=CCN1CCC2(C)c3cc(O)ccc3C[C@H]1[C@H]2C	inactive
CCOC(=O)c1ncn2c1[C@H]1CCCN1C(=O)c1cc(OC)ccc1-2	inactive
O=C1NCN(c2ccccc2)C12CCN(C[C@H]1COc3ccccc3O1)CC2	inactive
CN1CC[C@@]23CCCC[C@@H]2[C@@H]1Cc1ccc(O)cc13	inactive
Cc1o[nH]c(=O)c1C[C@H](N)C(=O)O	inactive
NC[C@H](CP(=O)(O)O)c1ccc(Cl)cc1	inactive
N[C@H](CCP(=O)(O)O)C(=O)O	inactive
N[C@H](CP(=O)(O)O)C(=O)O	inactive
O=C(Cc1ccc(Cl)c(Cl)c1)N1CCCC[C@H]1CN1CCCC1	inactive
COc1ccc(CNC(=O)/C=C\c2ccc3[nH]cc(CCN(C)C)c3c2)cc1	inactive
